# Shown is part of a subset that was picked to be rich in the strongest signals.
# B1: PX14367A-bth-493-35-493 (Bacteroides thetaiotaomicron) (protein)
# chain: VSSDQVAVAGNAERLFNGAWYNLFEYGTTYANIGYRALQCQDDMMASDVVSRPKYGFNSSYQFNDVAIPSDGRTSFAWYLIYKTIDNCNTAISIKGDSEELRQAQGQALALRAFCYLHLVQHYQFTYLKDKDAPCVPIYTEPTTSGTKPKGKSTVAQVYQQIFDDLNLAQDYLTNYVRKGDGQKFKPNTDVVNGLMARAYLLTGQWGEAAKAAEAARKGYSLMTTTAEYEGFNNISNKEWIWGSPQTLSQSDASYNFYYLDATYVGAYSSFMADPHLMDTFVKGDIRLPLFQWMREGYLGYKKFHMRSDDTADLVLMRSAEMYLIEAEAKVRDGVALDQAVAPLNTLRTARGVGNYDVTGKTKEQVIDEILMERRRELWGEGFGITDVLRNQKAVERMALSEDMQKTEVDCWQEGGSFAKRNPLGHWFLNFPDGKAFSANSSYYLYAIPEKEINANPNL
# Experiments:
# Assay in all cases: glycan array binding signal (z-score within array); higher = stronger binding
# Conditions in all cases: glycan notation: IUPAC condensed, linker removed
# [1] = target: Fuc(a1-2)Gal6S(b1-4)Glc6S
# How it was run: (§1)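 Columns mapping to the same glycan were averaged after glycan names were converted to IUPAC-condensed notation. The data come from 3228 arrays in the Consortium for Functional Glycomics database, limited to those with an available protein sequence. Binding is reported as a within-array Z-score averaged across arrays of one protein sequence and across linkers.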
# [2] = target: Fuc(a1-2)[Gal(a1-3)]Gal(b1-3)GlcNAc(b1-3)GalNAc
# How it was run: as §1
# [3] = target: Fuc(a1-2)[Gal(a1-4)]Gal(b1-4)GlcNAc
# How it was run: as §1
# [4] = target: Fuc(a1-2)[GalNAc(a1-3)]Gal(b1-3)GalNAc(b1-3)Gal(a1-4)Gal(b1-4)Glc
# How it was run: as §1
# [5] = target: Fuc(a1-2)[GalNAc(a1-3)]Gal(b1-3)GlcNAc(b1-2)Man(a1-3)[Fuc(a1-2)[GalNAc(a1-3)]Gal(b1-3)GlcNAc(b1-2)Man(a1-6)]Man(b1-4)GlcNAc(b1-4)GlcNAc
# How it was run: as §1
# [6] = target: Fuc(a1-2)[GalNAc(a1-3)]Gal(b1-4)[Fuc(a1-3)]GlcNAc
# How it was run: as §1
# [7] = target: Fuc(a1-3)[Gal(b1-4)]GlcNAc(b1-2)Man(a1-3)[Fuc(a1-3)[Gal(b1-4)]GlcNAc(b1-2)Man(a1-6)]Man(b1-4)GlcNAc(b1-4)[Fuc(a1-6)]GlcNAc
# How it was run: as §1
# [8] = target: Fuc(a1-3)[Gal(b1-4)]GlcNAc(b1-3)Gal(b1-4)[Fuc(a1-3)]GlcNAc
# How it was run: as §1
# Gal(a1-2)Gal = target: Gal(a1-2)Gal
# How it was run: as §1
# [9] = target: Gal(a1-3)Gal(b1-4)GlcNAc(b1-2)Man(a1-3)[Gal(a1-3)Gal(b1-4)GlcNAc(b1-2)Man(a1-6)]Man(b1-4)GlcNAc(b1-4)GlcNAc
# How it was run: as §1
# [10] = target: Gal(b1-3)GlcNAc(b1-2)Man(a1-3)[GlcNAc(b1-4)][Gal(b1-3)GlcNAc(b1-2)Man(a1-6)]Man(b1-4)GlcNAc(b1-4)GlcNAc
# How it was run: as §1
# [11] = target: Gal(b1-3)GlcNAc(b1-3)Gal(b1-3)GlcNAc
# How it was run: as §1
# [12] = target: Gal(b1-3)[Fuc(a1-4)]GlcNAc
# How it was run: as §1
# [13] = target: Gal(b1-3)[Fuc(a1-4)]GlcNAc(b1-3)Gal(b1-3)[Fuc(a1-4)]GlcNAc
# How it was run: as §1
# [14] = target: Gal(b1-3)[GlcNAc(b1-6)]GalNAc
# How it was run: as §1
# [15] = target: Gal(b1-4)GlcNAc(b1-2)Man(a1-3)[Gal(b1-4)GlcNAc(b1-2)Man(a1-6)]Man(b1-4)GlcNAc(b1-4)GlcNAc
# How it was run: as §1
# [16] = target: Gal(b1-4)GlcNAc(b1-2)Man(a1-3)[Gal(b1-4)GlcNAc(b1-2)Man(a1-6)][GlcNAc(b1-4)]Man(b1-4)GlcNAc(b1-4)[Fuc(a1-6)]GlcNAc
# How it was run: as §1
# [17] = target: Gal(b1-4)GlcNAc(b1-2)Man(a1-3)[Man(a1-6)]Man(b1-4)GlcNAc(b1-4)GlcNAc
# How it was run: as §1
# [18] = target: Gal(b1-4)GlcNAc(b1-2)Man(a1-6)[GlcNAc(b1-2)Man(a1-3)]Man(b1-4)GlcNAc(b1-4)GlcNAc
# How it was run: as §1
# [19] = target: Gal(b1-4)GlcNAc(b1-2)[Gal(b1-4)GlcNAc(b1-4)]Man(a1-3)[Gal(b1-4)GlcNAc(b1-2)[Gal(b1-4)GlcNAc(b1-6)]Man(a1-6)]Man(b1-4)GlcNAc(b1-4)GlcNAc
# How it was run: as §1
# [20] = target: Gal(b1-4)GlcNAc(b1-2)[Gal(b1-4)GlcNAc(b1-6)]Man(a1-6)[Gal(b1-4)GlcNAc(b1-2)Man(a1-3)]Man(b1-4)GlcNAc(b1-4)[Fuc(a1-6)]GlcNAc
# How it was run: as §1
# [21] = target: Gal(b1-4)GlcNAc(b1-3)Gal(b1-4)GlcNAc
# How it was run: as §1
# [22] = target: Gal(b1-4)GlcNAc(b1-3)Gal(b1-4)GlcNAc(b1-2)Man(a1-3)[Gal(b1-4)GlcNAc(b1-3)Gal(b1-4)GlcNAc(b1-2)Man(a1-6)]Man(b1-4)GlcNAc(b1-4)GlcNAc
# How it was run: as §1
# [23] = target: Gal(b1-4)GlcNAc(b1-3)Gal(b1-4)GlcNAc(b1-2)Man(a1-3)[Gal(b1-4)GlcNAc(b1-3)Gal(b1-4)GlcNAc(b1-2)Man(a1-6)]Man(b1-4)GlcNAc(b1-4)[Fuc(a1-6)]GlcNAc
# How it was run: as §1
# [24] = target: Gal(b1-4)GlcNAc(b1-3)Gal(b1-4)GlcNAc(b1-3)Gal(b1-4)GlcNAc(b1-2)Man(a1-3)[Gal(b1-4)GlcNAc(b1-3)Gal(b1-4)GlcNAc(b1-3)Gal(b1-4)GlcNAc(b1-2)Man(a1-6)]Man(b1-4)GlcNAc(b1-4)GlcNAc
# How it was run: as §1
# [25] = target: Gal(b1-4)GlcNAc(b1-3)Gal(b1-4)GlcNAc(b1-3)Gal(b1-4)GlcNAc(b1-2)Man(a1-3)[Gal(b1-4)GlcNAc(b1-3)Gal(b1-4)GlcNAc(b1-3)Gal(b1-4)GlcNAc(b1-2)Man(a1-6)]Man(b1-4)GlcNAc(b1-4)[Fuc(a1-6)]GlcNAc
# How it was run: as §1
# [26] = target: Gal(b1-4)GlcNAc(b1-3)Gal(b1-4)GlcNAc(b1-3)Gal(b1-4)GlcNAc(b1-3)Gal(b1-4)GlcNAc(b1-2)Man(a1-3)[Gal(b1-4)GlcNAc(b1-3)Gal(b1-4)GlcNAc(b1-3)Gal(b1-4)GlcNAc(b1-3)Gal(b1-4)GlcNAc(b1-2)Man(a1-6)]Man(b1-4)GlcNAc(b1-4)GlcNAc
# How it was run: as §1
# [27] = target: Gal(b1-4)GlcNAc(b1-3)Gal(b1-4)GlcNAc(b1-3)Gal(b1-4)GlcNAc(b1-3)Gal(b1-4)GlcNAc(b1-2)Man(a1-3)[Gal(b1-4)GlcNAc(b1-3)Gal(b1-4)GlcNAc(b1-3)Gal(b1-4)GlcNAc(b1-3)Gal(b1-4)GlcNAc(b1-2)Man(a1-6)]Man(b1-4)GlcNAc(b1-4)[Fuc(a1-6)]GlcNAc
# How it was run: as §1
# [28] = target: Gal(b1-4)GlcNAc(b1-3)Gal(b1-4)GlcNAc(b1-3)Gal(b1-4)GlcNAc(b1-3)Gal(b1-4)GlcNAc(b1-3)Gal(b1-4)GlcNAc(b1-2)Man(a1-3)[Gal(b1-4)GlcNAc(b1-3)Gal(b1-4)GlcNAc(b1-3)Gal(b1-4)GlcNAc(b1-3)Gal(b1-4)GlcNAc(b1-3)Gal(b1-4)GlcNAc(b1-2)Man(a1-6)]Man(b1-4)GlcNAc(b1-4)[Fuc(a1-6)]GlcNAc
# How it was run: as §1
# Gal(b1-6)Gal = target: Gal(b1-6)Gal
# How it was run: as §1
binder,measurement,setting,value
B1,glycan array binding signal (z-score),[1],-0.358
same,glycan array binding signal (z-score),[2],-0.51
same,glycan array binding signal (z-score),[3],-0.256
same,glycan array binding signal (z-score),[4],-0.668
same,glycan array binding signal (z-score),[5],0.408
same,glycan array binding signal (z-score),[6],-0.482
same,glycan array binding signal (z-score),[7],-0.25
same,glycan array binding signal (z-score),[8],-0.421
same,glycan array binding signal (z-score),Gal(a1-2)Gal,-0.084
same,glycan array binding signal (z-score),[9],3.93
same,glycan array binding signal (z-score),[10],1.39
same,glycan array binding signal (z-score),[11],-0.152
same,glycan array binding signal (z-score),[12],-0.11
same,glycan array binding signal (z-score),[13],-0.392
same,glycan array binding signal (z-score),[14],-0.406
same,glycan array binding signal (z-score),[15],1.44
same,glycan array binding signal (z-score),[16],-0.354
same,glycan array binding signal (z-score),[17],3.6
same,glycan array binding signal (z-score),[18],-0.174
same,glycan array binding signal (z-score),[19],-0.334
same,glycan array binding signal (z-score),[20],-0.167
same,glycan array binding signal (z-score),[21],-0.81
same,glycan array binding signal (z-score),[22],3.94
same,glycan array binding signal (z-score),[23],7.69
same,glycan array binding signal (z-score),[24],2.81
same,glycan array binding signal (z-score),[25],2.6
same,glycan array binding signal (z-score),[26],1.4
same,glycan array binding signal (z-score),[27],2.51
same,glycan array binding signal (z-score),[28],6.87
same,glycan array binding signal (z-score),Gal(b1-6)Gal,-0.332

# Reference: the supplement of paper PMC8728848
